Hit rate of the full screen: of about 360,000 compounds, about 5,000 (1.4%) were called active.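 How the source made its calls: active means inhibition of 50% or more, scaled per plate between neutral and stimulator controls; inactive means the rest.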 Many of the other results were omitted from the sample, so actives are more common in it than they were.

The assay can be described thus: mitochondrial permeability transition pore inhibitors, primary screen, biochemical, isolated mouse mitochondria, absorbance (AID 602449).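 Further: 0% = DMSO wells given calcium and 100% = 1 mM EGTA wells.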 The following applies: Ca2+ swelling absorbance, 30 min, at 10 µM, hits give high values.
The inhibition is the drop in the measured response relative to a control, in per cent. For `COCc1nnc(NC(=O)CS(=O)(=O)Cc2ccccc2)s1`, the inhibition is 0.4% (inactive).
On to `FC(F)(F)Oc1ccc(NC(=S)NCc2ccccc2)cc1`, for which the inhibition is 77.1% (active).
Under `Cc1nnc(SCC(=O)N(C(C)C)C(C)C)nc1C` stands -1.3% (inactive); under `Cc1nc2scc(-c3cccs3)c2c(=O)n1N`, -3.1% (inactive); under `Cc1ccc(Nc2nc(CSc3nnc(-c4ccncc4)n3-c3ccccc3C)cs2)cc1`, 2.2% (inactive).
Consider `Cc1ccccc1C(=O)NC(=S)NC1CC1`, for which the inhibition was 1.7% (inactive).
Under `CCCN(C(=O)c1nc2nccc(C)n2n1)c1c(N)n(Cc2ccccc2)c(=O)[nH]c1=O` stands -2.3% (inactive); under `Cc1nc(Nc2ccccc2C)c2cnn(C)c2n1`, -0.2% (inactive); under `CCCCC(=O)NNC(=S)NC(=O)C(c1ccccc1)c1ccccc1`, 69.1% (active).
For the compound `CCCc1nc2scc(-c3ccc(C)cc3)c2c(=O)n1N`, the inhibition was 89.9% (active).
Regarding `Cc1cc(C)c(C(=O)CSc2nc(C)cc(=O)[nH]2)c(C)c1`, the inhibition was 0.6% (inactive).
With `COc1ccc2c(c1)c(=Cc1ccc(N(C)C)cc1)c1cc(-c3ccccc3)[n+](C)n12`, the inhibition is 80.7% (active).
Turning to `O=S(=O)(O)c1cc2onnc2c2ccccc12`, the inhibition was 0.1% (inactive).
`CCN(CC)c1ccc(NC(=O)c2ccc(=O)[nH]c2)cc1S(=O)(=O)Nc1ccc(OC)cc1`: the inhibition was -0.4% (inactive).
The result for `O=C(Nc1nnc(SCc2c(Cl)cccc2Cl)s1)c1cccc([N+](=O)[O-])c1` reads 91.5% (active).
Take `Cc1ccc2c(c1)C1CN(C)CCC1N2S(=O)(=O)c1ccc(Oc2ccc([N+](=O)[O-])cc2)cc1` (stereo not given): the inhibition is 83.1% (active).
Under `C/C(=N/NC(=O)C1COc2ccccc2O1)c1ccco1` (stereo not given) stands 0.4% (inactive); under `CSCc1cc(N(C)C)nc(SCc2ccc(Cl)cc2Cl)n1`, 1.1% (inactive).
As to `COc1cc(NS(=O)(=O)c2ccc(NC(C)=O)cc2)cc(OC)c1`, the inhibition was 54% (active).
Under `COCC(C)n1c(C)cc(C(=O)CSc2cc(C)c3ccccc3n2)c1C` (stereo not given) stands 3.2% (inactive); under `CCC(C)(C)NC(=O)CN(C(=O)C(=O)Nc1ccc2c(c1)OCCO2)C(C)(C)CC`, -1% (inactive); under `Cc1cc(C)cc(NC(=O)COC(=O)c2cc(C)oc2C)c1`, 0.5% (inactive).
The result for `O=C(CN1C(=O)CC(c2ccccc2)=Nc2ccccc21)NC1CCCCC1` reads -0.4% (inactive); that for `S=C(NCC1COc2ccccc2O1)Nc1ccc(Br)cc1` (stereo not given), 91.4% (active).
Under `O=C(c1ccc(F)cc1)c1c[nH]c(C(=O)NCc2cccnc2)c1` stands 0.8% (inactive); under `CC[C@@H](C)[C@@H]1CN([C@@H](C)CN2CCC[C@H]2CN2C(N)=NC[C@H]2C(C)C)C(=N)N1CCc1ccc(Cl)c(Cl)c1`, -0.6% (inactive).
In the case of `Cc1ccc(C)c(NC(=O)COC(=O)Cn2c(C)csc2=O)c1`, the inhibition was -0.7% (inactive).
`CC(NC(=S)Nc1ccccc1)C(c1cccs1)N1CCOCC1` (stereo not given): the inhibition is 0.1% (inactive).
The result for `Cc1nccn1CCC1CCCCN1C(=O)CCc1nnc(-c2ccsc2)o1` (stereo not given) reads -1.2% (inactive); that for `O=C(NCCN1C(=O)S/C(=C\c2cccnc2)C1=O)c1cccc(OC(F)F)c1`, 2.4% (inactive); that for `N#Cc1ccc(C(=O)Nc2nc(-c3cccs3)c(C(=O)C(F)(F)F)s2)cc1`, 87.5% (active).
The result for `CC1CCN(C2=NC(=O)/C(=C/c3cn[nH]c3-c3ccccc3)S2)CC1` reads 0.6% (inactive); that for `CC(=O)N/N=C(\C)c1ccc(Br)cc1Br`, -4.6% (inactive); that for `CC(=O)c1cccc(NC(=S)N2CCN(S(C)(=O)=O)CC2)c1`, 0.1% (inactive).
On to `Cc1cc(C)cc(OCC(=O)Nc2cc(NC(=O)COc3cc(C)cc(C)c3)cc(C(=O)O)c2)c1`, for which the inhibition was 1.6% (inactive).
The result for `CCCN=C1NC(=O)C(CC(=O)NCCc2ccc(OC)c(OC)c2)S1` (stereo not given) reads -0.3% (inactive); that for `Nc1nnc(SCC(=O)Nc2ccc3nc(SCC(=O)Nc4ccccc4)sc3c2)s1`, 95.5% (active); that for `CC/C(=N\NC(=O)c1ccccc1Cl)c1ccc(Br)s1`, -0.9% (inactive).
Turning to `Cn1c2c(c(=O)n(C)c1=O)C(c1cccc(F)c1)C(C#N)=C(N)O2` (stereo not given), the inhibition is 1.8% (inactive).
Consider `CN(C)CCNC(=O)c1cccc(-c2cnc3c(NC=O)cc(-c4cccc(C(F)(F)F)c4)cn23)c1`, for which the inhibition is -2.1% (inactive).
With `N#Cc1cccc(Nc2c3c(nc4ccccc24)CCCC3)c1`, the inhibition is 6.5% (inactive).
Consider `O=C(c1cccc(N2CCCC2=O)c1)N1CCOCC1`, for which the inhibition is -0.5% (inactive).
For the compound `CCCNC(=O)c1ccccc1NC(=O)CSCc1ccc(OC)cc1`, the inhibition was 0% (inactive).
Take `O=C(NCc1cc(C(F)(F)F)cc(C(F)(F)F)c1)C1CC(c2cccc(F)c2)=NO1` (stereo not given): the inhibition was 2% (inactive).
In the case of `COc1ccc(CCNC(=O)CN2C(=O)COc3ccc(S(=O)(=O)N4CCCC4)cc32)cc1OC`, the inhibition is 0.6% (inactive).
Under `N#Cc1cc([N+](=O)[O-])ccc1NC(=O)COC(=O)c1cnccn1` stands -1.8% (inactive); under `O=C(COc1ccc(Cl)cc1)NCCS(=O)(=O)N1CCN(c2ccc(F)cc2)CC1`, 1.5% (inactive); under `COc1ccc(C(=O)NC2CCCc3c2cnn3-c2cccc(C)c2C)c(OC)n1` (stereo not given), 71% (active).
For `c1ccc2c(C[n+]3csc4ccccc43)cccc2c1`, the inhibition is -1.7% (inactive).
For the compound `Cc1ccc(C)c(N2CCN(C(=O)Cn3ncn4cccc4c3=O)CC2)c1`, the inhibition was 0.1% (inactive).
Under `O=C(CNC(=O)OCc1ccccc1)Oc1cc2oc(=O)cc(-c3ccccc3)c2cc1Cl` stands 7.5% (inactive); under `COC(=O)Nc1nc2ccc(Sc3ccccc3)cc2[nH]1`, 1.2% (inactive).
For the compound `O=C(Nc1nnc(SCc2ccccc2Cl)s1)c1cccc([N+](=O)[O-])c1`, the inhibition is 96.3% (active).
Under `Cc1cc(C(=O)OCC(=O)NCc2ccco2)c(C)n1-c1ccccc1` stands -0.8% (inactive).
The result for `CCOc1cc(-c2nc3cc(C)ccn3c2NCC2CCCO2)ccc1O` (stereo not given) reads -0.2% (inactive); that for `COCCOCCn1cnc2ccccc21`, -0.6% (inactive).
`Cc1cc(C)cc(OCC(=O)Nc2ccc(S(=O)(=O)Nc3ccccn3)cc2)c1`: the inhibition is 3.7% (inactive).
As for `COC(=O)c1c(C)[nH]c(C(=O)NCCc2ccc(S(N)(=O)=O)cc2)c1C`, the inhibition is 0.1% (inactive).
As to `CCCCOC(=O)CNc1nnc(SCC(=O)OCC)[nH]c1=O`, the inhibition is 77.3% (active).
The result for `O=C(CCCC(=O)N1CCN(c2cccc(Cl)c2)CC1)c1ccccc1` reads -0.6% (inactive).

The record behind these values is PubChem BioAssay AID602449 (Sanford-Burnham Center for Chemical Genomics, 2012).
